Molecules are shown by their SMILES. Hit rate of the full screen: of about 5,600 compounds, about 390 (7%) showed an effect of 50% or more. The entries come from a sample that favours strong results as a whole.

The target in the experiment is T1, Protein deacetylase HDAC6 (Homo sapiens) (UniProt Q9UBN7).
T1 sequence (whole entry): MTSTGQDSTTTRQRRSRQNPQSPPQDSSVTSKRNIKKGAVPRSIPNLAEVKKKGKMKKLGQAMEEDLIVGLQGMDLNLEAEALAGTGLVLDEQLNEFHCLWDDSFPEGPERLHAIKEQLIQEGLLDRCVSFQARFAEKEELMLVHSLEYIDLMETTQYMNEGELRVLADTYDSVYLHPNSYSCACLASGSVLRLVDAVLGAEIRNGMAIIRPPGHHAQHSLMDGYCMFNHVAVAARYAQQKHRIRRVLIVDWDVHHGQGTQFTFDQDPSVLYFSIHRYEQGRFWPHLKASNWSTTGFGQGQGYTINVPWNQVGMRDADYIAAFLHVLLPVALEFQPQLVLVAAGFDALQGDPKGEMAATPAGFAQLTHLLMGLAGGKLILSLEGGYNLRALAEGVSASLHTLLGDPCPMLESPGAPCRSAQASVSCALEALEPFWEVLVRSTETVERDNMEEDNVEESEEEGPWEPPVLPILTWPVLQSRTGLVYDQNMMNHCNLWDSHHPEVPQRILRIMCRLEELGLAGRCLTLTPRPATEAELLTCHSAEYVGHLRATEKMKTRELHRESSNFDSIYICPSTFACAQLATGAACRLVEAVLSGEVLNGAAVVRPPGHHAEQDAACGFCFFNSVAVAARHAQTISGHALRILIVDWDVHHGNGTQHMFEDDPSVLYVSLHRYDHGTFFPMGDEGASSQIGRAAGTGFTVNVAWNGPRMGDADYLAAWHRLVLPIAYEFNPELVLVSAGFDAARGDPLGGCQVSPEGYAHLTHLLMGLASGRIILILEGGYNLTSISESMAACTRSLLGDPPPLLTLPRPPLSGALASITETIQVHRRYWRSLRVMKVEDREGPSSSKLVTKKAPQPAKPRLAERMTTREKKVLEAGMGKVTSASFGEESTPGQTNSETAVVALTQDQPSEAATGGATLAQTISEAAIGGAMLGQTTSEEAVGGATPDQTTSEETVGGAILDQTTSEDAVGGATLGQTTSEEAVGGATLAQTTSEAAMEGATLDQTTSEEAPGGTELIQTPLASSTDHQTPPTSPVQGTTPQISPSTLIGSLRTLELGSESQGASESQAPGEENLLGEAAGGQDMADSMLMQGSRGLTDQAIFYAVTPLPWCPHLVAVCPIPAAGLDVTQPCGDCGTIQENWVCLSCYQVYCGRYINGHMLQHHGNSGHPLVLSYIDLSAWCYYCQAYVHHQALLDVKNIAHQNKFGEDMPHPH
Conditions: at 10 µM.
As for `CCN1CCCC1CNC(=O)c1cc(S(=O)(=O)CC)c(N)cc1OC` (stereo not drawn), the inhibition is -7.98%.

Turning to `CCc1cc2c(c(CC)n1)CCC(=O)N2Cc1ccc(-c2ccccc2-c2nnn[nH]2)cc1`, the inhibition stood at 0.45%.

On to `COc1ccc2c(c1)-c1nn(CCCN(C)C)c3ccc([N+](=O)[O-])c(c13)N2`, for which the inhibition amounted to 9.03%.

For the compound `CCCCCCCCCCCC(=O)N(CCO)CCO`, the inhibition was 14.4%.

`COc1ccccc1N1CCN(CCn2c(=O)[nH]c3c([nH]c4ccccc43)c2=O)CC1`: the inhibition stood at 3.49%.

`CC(CN(C)C)CN1c2ccccc2Sc2ccccc21` (stereo not drawn): the inhibition was 30.9%.

For `CC(=O)NC[C@H]1CN(c2ccc(-c3ccc(CNCc4cnn[nH]4)cc3)c(F)c2)C(=O)O1`, the inhibition turned out to be 35.9%.

`COc1cc(OC)cc(N(CCNC(C)C)c2ccc3ncc(-c4cnn(C)c4)nc3c2)c1`: the inhibition was -0.23%.

Consider `Oc1nc(O)c2nc(O)[nH]c2n1`, for which the inhibition was 12.1%.

For the compound `Nc1ccc(C(=O)Oc2ccccc2)c(O)c1`, the inhibition was 108%.

Consider `CCc1nc(-c2cccc(C)c2)c(-c2ccnc(NC(=O)c3ccccc3)c2)s1`, for which the inhibition was 15.3%.

As for `Cc1cccc(COc2cccc(/C=C3\C(=O)NN(c4ccccc4)C3=O)c2)c1`, the inhibition stood at 6.83%.

In the case of `CC(C)[C@@H]1CC[C@@H](C)C[C@@H]1P(=O)(c1ccccc1)c1ccccc1`, the inhibition is -9.96%.

As for `CCN(CC)CC1CCN(c2ncc3ncnc(Nc4ccc(F)c(Cl)c4)c3n2)CC1`, the inhibition is 22.9%.

Consider `c1ccc2c(Cc3c[nH]c4ccccc34)c[nH]c2c1`, for which the inhibition was determined as 71.8%.

In the case of `COc1c(Nc2ccc(S(C)(=O)=O)nc2C)ncnc1OC1CCN(C(=O)OC(C)C)CC1`, the inhibition came out at 42.5%.

With `O=c1c2ccccc2nc2n1CCc1c-2[nH]c2ccccc12`, the inhibition was 84.3%.

In the case of `COc1ccccc1C(=O)Nc1cc2c(cc1N1CCCC1)n(C)c(=O)n2C`, the inhibition was 46.1%.

As for `Cc1c(-c2ccc(-c3ccccc3F)cc2)nc2ccc(F)cc2c1C(=O)O`, the inhibition worked out at -9.14%.

In the case of `COc1cc(CN(CCN)C(=O)c2cccs2)ccc1OCc1ccccc1`, the inhibition stood at -2.87%.

With `N#C/C(=C\c1ccc(O)c(O)c1)C(N)=O`, the inhibition was 16.6%.

With `C=C1/C(=C\C=C2/CCC[C@]3(C)[C@@H]([C@H](C)CC[C@@H](O)C(C)C)CC[C@@H]23)C[C@@H](O)C[C@@H]1O`, the inhibition was 24.3%.

For the compound `C=C(C)[C@@H]1CC[C@]2(C(=O)O)CC[C@]3(C)[C@H](CC[C@@H]4[C@@]5(C)CC[C@H](OC(=O)CC(C)(C)C(=O)O)C(C)(C)[C@@H]5CC[C@]43C)[C@@H]12`, the inhibition is 26.3%.

Consider `COC(=O)CC1CC(c2ccc(O)cc2)=NO1` (stereo not drawn), for which the inhibition was 96.7%.

On to `CC1=NN(c2ccc(C(=O)O)cc2)C(=O)/C1=C\c1ccc(-c2cc(C)c(C)cc2[N+](=O)[O-])o1`, for which the inhibition was determined as -7.66%.

Regarding `CCCC(=O)C1CCN(c2ncnc3c2CN(C(=O)c2ccc(-c4ccccc4)cc2)CC3)CC1`, the inhibition is 2.41%.

`CCOC(=O)C1CSC(Cc2ccc(OCc3ccc([N+](=O)[O-])cc3)cc2)N1` (stereo not drawn): the inhibition turned out to be 13.2%.

For `Cc1cc(C)c(N)c(C#Cc2cccc(F)c2)n1`, the inhibition turned out to be 103%.

`O=C1c2ccccc2C(=O)C1c1ccc(Cl)cc1`: the inhibition was found to be 18.6%.

In the case of `COc1ccccc1N1CCN(CCCCN2C(=O)c3ccccc3C2=O)CC1`, the inhibition is 0.28%.

For `Cc1cc(C)c(/C=C2\C(=O)Nc3ccccc32)[nH]1`, the inhibition was 88.8%.

With `O=C1c2ccccc2-n2c1nc1ccccc1c2=O`, the inhibition was 104%.

As to `O=C(c1c2ccccc2cc2ccccc12)N1CCC(N2CCC[C@@H](C(=O)N3CCOCC3)C2)CC1`, the inhibition is 16%.

Take `Cn1cnnc1Sc1c([N+](=O)[O-])ncn1C`: the inhibition is 19.5%.

For `CC(=O)N(O)C/C=C/c1cccc(Oc2ccccc2)c1`, the inhibition is 9.26%.

With `CCOC1O[C@H]([C@@H](COCc2ccccc2)OCc2ccccc2)[C@H](OCc2ccccc2)[C@H]1O` (stereo partly drawn), the inhibition was found to be 29.1%.

For `C[C@@H]1CN(Cc2ncccn2)C[C@H]1c1nc2c(cnn2C2CCOCC2)c(=O)[nH]1`, the inhibition came to -2.24%.

Consider `O=C(/C=C/c1cccc(S(=O)(=O)Nc2ccccc2)c1)NO`, for which the inhibition was 102%.

Turning to `CCCCCCCCCCCCCC(=O)OC(C)C`, the inhibition was 30.5%.

In the case of `N=C(N)S/C=C\C(=O)O`, the inhibition is 6.84%.

In the case of `Cc1nc(C)c(C)nc1C`, the inhibition was -3.53%.

As to `COc1cc(Br)c(Nc2nc(-c3c(C)nc4ncccn34)cs2)c(Br)c1`, the inhibition amounted to -6.53%.

As for `CN(Cc1ccccc1)C(=O)[C@H](Cc1ccc2ccccc2c1)NC(=O)[C@@H]1C[C@@H](O)CN1C(=O)c1cn(C)c2ccccc12`, the inhibition worked out at 84.1%.

With `CN1CC(=O)N=C1NC(=O)Nc1cccc(Cl)c1`, the inhibition is 89.3%.

In the case of `CC1(C)CC(=O)C(C2C3=C(CC(C)(C)CC3=O)Oc3ccccc32)C(=O)C1` (stereo not drawn), the inhibition was -3.93%.

As to `CN(C)/C=N/c1c(I)cc(I)c(CCC(=O)O)c1I`, the inhibition was 6.5%.

`Cc1ccc(-c2ncc[nH]2)cc1NC(=O)c1ccc(OCc2ccccn2)cc1`: the inhibition amounted to 21.3%.

Turning to `OC[C@H]1O[C@@H]2O[C@H]3[C@H](O)[C@@H](O)[C@@H](O[C@H]4[C@H](O)[C@@H](O)[C@@H](O[C@H]5[C@H](O)[C@@H](O)[C@@H](O[C@H]6[C@H](O)[C@@H](O)[C@@H](O[C@H]7[C@H](O)[C@@H](O)[C@@H](O[C@H]8[C@H](O)[C@@H](O)[C@@H](O[C@H]1[C@H](O)[C@H]2O)O[C@@H]8CO)O[C@@H]7CO)O[C@@H]6CO)O[C@@H]5CO)O[C@@H]4CO)O[C@@H]3CO`, the inhibition is -4.02%.

The term inhibition denotes the relative decrease from the control value, in per cent.
